# Test results reported in PubChem BioAssay AID624133 (Broad Institute, 2012).
# Out of some 1,600 compounds screened, about 1,300 (81%) were called active. No rule for the calls is given here. So high a share suggests a set chosen from earlier hits. Not all results are given here. Results with a measured potency or affinity are listed apart.
# Assay: non-specific 3'UTR reporter inhibition in Clone20-Shn3RL – cell-based, Renilla luciferase, cherry-picked, counter-screen for Shn3 inhibitor project, dose response (AID 624133);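 also: 0% = neutral control wells and -100% = positive control wells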
# Details: Clone20-Shn3RL cells, Renilla luciferase luminescence, 24 h; at 35 µM (top of the series) unless noted
row,SMILES,"activity change, negative = inhibition"
1,CCn1nnc2cc(C(=O)Nc3cc(Cl)ccc3C)ccc21,-11.1%
2,CCOC(=O)c1c(C)[nH]c(C(=O)COC(=O)[C@H](C)N2C(=O)C3CCCCC3C2=O)c1C (some centres not stated),-5%
3,O=C(Nc1cccc(-c2ccc(N3CCCCC3)nn2)c1)C(F)(F)F,-50%
4,Nc1c(Br)cc2c(c1Br)C(O)c1ccccc1-2 (configuration not stated),22.2%
5,CCCOc1ccc2oc(=O)c3c(c2c1)CCCN3C(=O)CN1CCN(c2ncccn2)CC1,133%
6,COc1ccc(CN(C(=O)CSc2nnc(-c3ccc(F)cc3)o2)c2ccc(F)cc2)cc1,16.7%
7,CSc1cccc(NS(=O)(=O)c2ccc3c(c2)CCN3C(C)=O)c1,400%
8,COc1cc(SC)ccc1C(=O)Nc1nc2ccccc2[nH]1,-90%
9,Cc1cccc(CSc2cccc3cccnc23)c1,49.1%
10,O=C(NCc1ccccc1C(F)(F)F)c1cccc2c1C(=O)c1ccc(N3CCC(N4CCCCC4)CC3)cc1S2(=O)=O,-33.6%
11,CC(C)n1c(/C=C/[C@@H](O)C[C@@H](O)CC(=O)O)c(-c2ccc(F)cc2)c2ccccc21,-100%
12,O=c1cc(-c2ccc(O)cc2)oc2ccc3ccccc3c12,91.7%
13,Cn1cc([N+](=O)[O-])c(C(=O)Nc2sc3c(c2C#N)CCC3)n1,-10.8%
14,O=C(COC(=O)/C=C/c1ccc(OC(F)F)cc1)Nc1ccc2[nH]c(=O)[nH]c2c1,-21.3%
15,O=C(Nc1nc2cc3c(cc2s1)OCCO3)C1=COCCO1,45.8%
16,Cc1cccc(-c2noc(CN(C(=O)C(c3ccccc3)c3ccccc3)C(C)C)n2)c1,-29.9%
17,CC1=NOC(=O)/C1=C\c1ccc(-c2ccccc2Br)o1,35.7%
18,COc1ccc(NS(=O)(=O)c2ccc3ccccc3c2)c2ncccc12,293%
19,Nc1nnc(SCC(=O)Nc2ccc(N3CCOCC3)cc2)s1,45.8%
20,Cc1nc2scc(C)n2c(=O)c1S(=O)(=O)Nc1ccc(N2CCOCC2)c(Cl)c1,62.5%
21,CCOc1cc(/C=C2\C(=O)ON=C2C)ccc1OCc1ccccc1,-100%

row,SMILES,"activity change, negative = inhibition"
1,O=C(Nc1ccc(Cl)cc1)Nc1ccc(N2CCCC2)c(S(=O)(=O)Nc2ccccc2Cl)c1,-17.1% [at 16 µM]
2,COc1ccc(CNC(=O)C(c2ccc(C)cc2)N(Cc2cccs2)C(=O)c2ccc3c(c2)OCCO3)cc1 (configuration not stated),50%
3,COc1ccc(CCNC(=O)CCC(=O)N2CCOc3ccc(Cl)cc32)cc1OC,-107%
4,CCc1ccc(OCCNc2cc(N3CCNC(C)C3)ccc2[N+](=O)[O-])cc1 (configuration not stated),-83.3%
5,O=S(=O)(c1ccc(Cl)cc1)n1ccc2cccnc21,6.94%
6,Cc1ccc(C)c(S(=O)(=O)Nc2ccc(-n3cnnn3)cc2)c1,276%
7,COc1ccc(C(=O)OCC(=O)Nc2ccc3[nH]c(=O)[nH]c3c2)cc1,62.5%
8,Cc1ccccc1NC(=O)CSc1nc2ccccc2c(=O)n1C,10%
9,COc1ccc(N2C(=O)C(CC(=O)Nc3ccccc3)N(Cc3ccc(OC)c(OC)c3)C2=O)cc1 (configuration not stated),84.7%
10,CCCCC[C@H]1CN(Cc2ccc(OC)cc2)C(=O)[C@@H]1CC(=O)NCc1ccccc1,196%
11,COCCn1c(C)cc(C2=NNC(=NC3CC3)SC2)c1C,10%
12,Cc1ccc(S(=O)(=O)Nc2cccc3ncccc23)s1,-66.7%
13,Cc1nc(SCC(=O)Nc2nc3ccccc3s2)c(C#N)c(C)c1C,-8.33%
14,COc1ccc(NS(=O)(=O)c2ccc(OC)c(N(C)S(=O)(=O)c3ccc(Cl)cc3)c2)cc1,-58.3%
15,Cc1ccc(NC(=O)c2cc3ccccc3oc2=O)cc1S(=O)(=O)N(C)C,45.2%
16,Cc1cccc(C)c1NC(=O)CN(C)C(=O)c1cc(S(=O)(=O)N(C)C)ccc1N1CCCC1,41.7%
17,Cc1nc2ncnn2c(C)c1Cc1cccc(F)c1,25%
18,Cn1cc(CN(CCO)Cc2cccs2)c(-c2cccc(Cl)c2)n1,16.7%
19,COc1ccc(C(=O)Cn2c(C(=O)/C=C/c3ccccc3)nc3ccccc32)cc1,170%
20,O=C(O)c1cccc(COc2ccccc2Cl)c1,-10%
21,COc1ccc(OCc2cccc(C(=O)O)c2)cc1,107%

row,SMILES,"activity change, negative = inhibition"
1,Oc1c(C(c2cccs2)N2CCC3(CC2)OCCO3)sc2ncnn12 (configuration not stated),151%
2,CCN1C(=O)[C@H]2[C@@H](c3ccc(-c4ccc(OC)cc4)cc3)N3CCC[C@@]3(C(=O)OC)[C@H]2C1=O,-39.3%
3,COC(=O)[C@@]12CCCN1[C@H](c1ccc(-c3ccc(OC)cc3)cc1)[C@@H]1C(=O)N(C)C(=O)[C@@H]12,47.2%
4,CCCCN1CC(COCc2ccccc2)Oc2cccc(Oc3cc(C)c(C)c(C)c3)c2S1(=O)=O (configuration not stated),300%
5,CCCCN1CC(COCc2ccccc2)Oc2cccc(Oc3ccc(C)cc3)c2S1(=O)=O (configuration not stated),130%
6,COC(=O)c1ccccc1NC(=S)N(Cc1ccc2c(c1)OCO2)Cc1cc2cc(OC)ccc2[nH]c1=O,200%
7,O=C1S/C(=C\c2ccc(N3CCOCC3)o2)C(=O)N1Cc1c(F)cccc1Cl,400%
8,Cc1cc(C)n(-c2cc(-n3nc(C)cc3C)ncn2)n1,2.38%
9,C[C@@H]1CN([C@H](C)CO)C(=O)c2cc(Br)cnc2O[C@H]1CN(C)C(=O)Cc1ccncc1,83.3%
10,CN1OC[C@@H]2CN[C@H](c3ccc(-c4cc5ccccc5o4)cc3)C[C@@H]21,-25%
11,CN(CC(=O)Nc1cc(S(=O)(=O)N2CCCC2)ccc1Cl)Cc1ccc2c(c1)OCO2,87.5%
12,CC(C)(C)OC(=O)NCc1ccc(CNC(=O)c2nc[nH]c2C(=O)NCc2ccc(CNC(=O)OC(C)(C)C)cc2)cc1,208%
13,Cc1ccc(-n2cc(CNCCCn3ccnc3C)c(-c3ccc(F)cc3)n2)cc1,-91.7%
14,COC(=O)c1cn(NC(=O)c2cc([N+](=O)[O-])ccc2F)c(=O)c2ccccc12,354%
15,CC(C)c1ccc(Oc2cccc3c2S(=O)(=O)N(C2CCCC2)CC(COCc2ccccc2)O3)cc1 (configuration not stated),273%
16,Cn1cccc1Cc1nnc(SCC(=O)NCCc2ccccc2)n1-c1ccc(F)cc1,275%
17,CCN(CC)S(=O)(=O)c1ccc(N(C)Cc2cccc(OC)c2OC)nc1,-40%
18,CCOC(=O)c1ccc(NC(=O)c2nc[nH]c2C(=O)NCCNC(=O)c2[nH]cnc2C(=O)Nc2ccc(C(=O)OCC)cc2)cc1,47.9%
19,Cc1cccc2c(C(=O)N3CCN(c4ccccn4)CC3)cc(-c3cccc(Br)c3)nc12,-100%
20,COc1ccccc1N1CCN(c2ncc(C(=O)N3CCN(c4cccc(Cl)c4)CC3)c3ccccc23)CC1,66.7%
